Laboratory results: PubChem BioAssay (NCI)
About 83,000 compounds went through this panel and 20% of them were active in at least one assay; those are over-represented in the sample as a whole.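 How to read the values: 0–100, growth inhibition (40 = 60% inhibited); 0, no net growth; -100 to 0, cell death (-40 = 40% of starting cells died; -100 = all dead).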 Unmarked numbers belong to inactive results. How the source made its calls: active means growth percent below 10; inactive means the rest.

Tested on: SK-MEL-2 melanoma
Test: NCI-60 one-dose screen, 48 h (100 = growth as untreated, 0 = no growth, -100 = all killed)
Conditions: 10 µM unless noted

Compound | growth [%]
CCOC(=O)c1cnn(-c2nc(-c3ccc(F)cc3)c(C#N)c(N3CCOCC3)n2)c1N | 90
Cc1c(O)c(=O)ccn1-c1nc2ccccc2s1 | 90.5
Nc1ccc(C2=NN(C(=O)c3cc(-c4ccc(Cl)cc4)nc4ccccc34)C(c3ccc(Cl)cc3)C2)cc1 (stereo not drawn) | 34.7
COc1ccc2nc(-c3ccc(OC)c(OC)c3)cc(-c3nnc(SCC(=O)Nc4ccc(C(C)=O)cc4)o3)c2c1 | 100
CNCc1cccc2c1OCCOCCOCCN(CCN1CCOCC1)S(=O)(=O)c1ccc(cc1)-c1cnc(N)c(n1)C(=O)N2 | 60.9
COc1cc(C2=NN(C(C)=O)C(c3cccc(Nc4ccnc5cc(C(F)(F)F)ccc45)c3)C2)cc(OC)c1OC (stereo not drawn) | 81.4
CC(C)CSc1nc(Nc2ccccc2)c(C#N)c(-c2ccc(F)cc2)n1 | 78.8
CNc1cccc2c1C(=O)c1cccc(N)c1C2=O | 63.7
NC(=O)c1ccc(C2C3=C(CCCC3=O)OC3=C2C(=O)c2ccccc2C3=O)cc1 (stereo not drawn) | 20.6
C=CCn1c(SCC(=O)Nc2ccc(C(=O)/C=C/c3ccc(Cl)cc3)cc2)nnc1-c1cc(OC)c(OC)c(OC)c1 | 103
C=C1C(=O)O[C@H]2[C@H]1CC/C(C=Nc1c(N)cc(F)cc1Br)=C\CC[C@@]1(C)O[C@@H]21 | 86.7
COc1cc(-c2csc(NC(=O)Nc3ccc(Cl)cc3)n2)cc(OC)c1OC | 29.3
COc1ccc(C(=O)c2cc(OC)c(C)c(OC)c2)cc1OC(=O)CCl | 35.4
